Values without a mark were called inactive. Inconclusive results are not listed. Where a call stands in place of a potency, no number is given. Calls of active or inactive are those of the source. Calls come from the whole dose curve; as a rule, active = well fitted curve in the direction sought with a large enough effect in the repeat runs; inconclusive = weak or mixed curves; inactive = no such curve, though single readings can be large; an effect the other way counts as inactive or inconclusive.
Experiments:
[1] = Caspase-3/7 induction in HepG2 cells by small molecules, qHTS assay (AID 1346978); note: nearly all actives have a fitted effect of over 15% in size; note: potency is the fitted concentration of half-maximal effect
Method in brief: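 Caspase-3/7 induction was measured by Caspase-Glo 3/7 luminescence (30 min, room temperature) after a 17 hr compound exposure of wild-type HepG2 cells seeded at 2,000 per well and pre-incubated 5 hr.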

[2] = Caspase-3/7 induction in CHO-K1 cells by small molecules, qHTS assay (AID 1346980); note: nearly all actives have a fitted effect of over 15% in size
Method in brief: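 Luminescent Caspase-Glo 3/7 read (30min, room temperature) quantified apoptosis induction. Cells were wild-type CHO-K1, treated with compound for 17hr at 37 C and 5% CO2.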

[3] = Caspase-3/7 induction in HepG2 cells by small molecules, qHTS cell viability counter screen (AID 1346981); note: nearly all actives have a fitted effect of over 30% in size; note: potency is the fitted concentration of half-maximal effect
Method in brief: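 HepG2, WT, 2,000 cells/well; 5 hr pre-incubation 37 C/5% CO2; compound pin-transferred from DMSO; 16 hr exposure; CellTiter-Fluor, 1 hr; fluorescence read.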

[4] = biological target: Nuclear receptor subfamily 1 group I member 2 (Homo sapiens) (UniProt O75469); experiment: Human pregnane X receptor (PXR) small molecule agonists, qHTS assay (AID 1346982); note: nearly all actives have a fitted effect of over 35% in size; note: potency is the fitted concentration of half-maximal effect
Method in brief: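 Luciferase signal from ONE-Glo (30 min, room temperature) measured activation of hPXR-driven CYP3A4 reporter expression in PXR-Luc HepG2 cells treated with compounds for 24 hr at 37 C.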

[5] = biological target: Cytochrome P450 2D6 (Homo sapiens) (UniProt P10635); experiment: Cytochrome P450 Family 2 Subfamily D Member 6 (CYP2D6) small molecule antagonists: luciferase reporter qHTS assay (AID 1671196); note: nearly all actives have a fitted effect of over 50% in size; note: potency is the fitted concentration of half-maximal effect
Method in brief: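 Read-out is luminescence from luciferin formed by CYP2D6 turnover of a proluciferin substrate, recorded as relative luminescence units. Reactions ran 1 h at room temperature after NADPH regeneration solution was added.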

[6] = biological target: Cytochrome P450 2C19 (Homo sapiens) (UniProt P33261); experiment: Cytochrome P450 Family 2 Subfamily C Member 19 (CYP2C19) small molecule antagonists: luciferase reporter qHTS assay (AID 1671197); note: nearly all actives have a fitted effect of over 65% in size; note: potency is the fitted concentration of half-maximal effect
Method in brief: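 CYP2C19 P450-Glo, 1536-well qHTS. Cpd + enzyme/proluciferin substrate 10 min RT; + NADPH regen, 37C 1 h; stop with luciferin detection reagent, 20 min RT, luminescence (RLU). Pos ctrl ketoconazole.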

[7] = biological target: Cytochrome P450 1A2 (Homo sapiens) (UniProt P05177); experiment: Cytochrome P450 Family 1 Subfamily A Member 2 (CYP1A2) small molecule antagonists: luciferase reporter qHTS assay (AID 1671199); note: series mostly up to about 120 µM; nearly all actives have a fitted effect of over 50% in size
Method in brief: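 P450-Glo CYP1A2, 1536-well qHTS: enzyme/proluciferin substrate + cpd (DMSO), 10 min RT; NADPH regen, 1 h RT; detection reagent, 20 min; luminescence, RLU.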

[8] = biological target: Cytochrome P450 3A4 (Homo sapiens) (UniProt P08684); experiment: Cytochrome P450 Family 3 Subfamily A Member 4 (CYP3A4) small molecule antagonists: luciferase reporter qHTS assay (AID 1671201); note: nearly all actives have a fitted effect of over 50% in size; note: potency is the fitted concentration of half-maximal effect
Method in brief: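 P450-Glo CYP3A4 luminescent assay: compounds preincubated 10 min at room temperature with enzyme and proluciferin substrate, NADPH regeneration added, 1 h room-temperature reaction, stopped with luciferin detection reagent; luminescence read after 20 min. Ketoconazole positive control.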

[9] = Caspase-3/7 induction in CHO-K1 cells by small molecules, qHTS cell viability counter screen (AID 1346979); note: nearly all actives have a fitted effect of over 35% in size; note: potency is the fitted concentration of half-maximal effect
Method in brief: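 Wild-type CHO-K1 cells (1,500/well) treated with compound after 5 h plating; after 16 h at 37C, viability read as CellTiter-Fluor fluorescence following 1 h reagent incubation, in the same wells as the caspase read.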

[10] = biological target: Voltage-gated inwardly rectifying potassium channel KCNH2 (Homo sapiens) (UniProt Q12809); experiment: Human Ether-a-go-go-Related Gene (hERG) channel small molecule antagonists: fluorescence cell-based qHTS assay (AID 1671200);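 note: hERG-expressing U2OS cells given a thallium stimulus after FluxOR II dye loading; series mostly up to about 77 µM; nearly all actives have a fitted effect of over 50% in size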
Method in brief: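 hERG-U2OS cells plated overnight at 37 C, loaded with FluxOR II dye 1 h at RT in dark; after 10 min, thallium stimulus added. Fluorescence (480/540 nm) read kinetically for 2 min at 1 s intervals.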

[11] = biological target: Nuclear receptor subfamily 1 group I member 2 (Rattus norvegicus) (UniProt Q9R1A7); experiment: Rat pregnane X receptor (rPXR) activation by small molecules, qHTS assay (AID 1346983); details: rPXR luciferase reporter cells, One-Glo luminescence, 24 h; stronger effect = higher value; note: nearly all actives have a fitted effect of over 20% in size
Method in brief: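 Luminescent readout (One-Glo luciferase, 30 min room temperature) followed 24 hr compound treatment at 37 C of rPXR cells plated 2,000 per well and preincubated 5hr; qHTS format with compounds delivered in DMSO.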

[12] = biological target: Nuclear receptor subfamily 1 group I member 2 (Homo sapiens) (UniProt O75469); experiment: CYP3A4 induction through human pregnane X receptor (PXR) by small molecules, qHTS assay (AID 1346984); note: nearly all actives have a fitted effect of over 40% in size; note: potency is the fitted concentration of half-maximal effect
Method in brief: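 Luminescence readout: luciferase signal after One-Glo (30 min, room temperature), following 3 h at 37C with 3uM final Luciferin-IPA P450 substrate. Cells were DPX-2 (HepG2, PXR/CYP3A4-luc co-transfected) dosed for 24 h.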

[13] = biological target: Nuclear receptor subfamily 1 group I member 2 (Homo sapiens) (UniProt O75469); experiment: Human pregnane X receptor (PXR) activation by small molecules, qHTS assay (AID 1346985); note: nearly all actives have a fitted effect of over 40% in size; note: potency is the fitted concentration of half-maximal effect
Method in brief: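 DPX-2 cells (HepG2 co-transfected with a PXR response element and a CYP3A4-promoter luciferase construct) were seeded at 2,000 per well, rested 5 hr at 37C, then exposed to DMSO-dissolved compounds for 24 hr. Activation was read as luciferase luminescence.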

[14] = biological target: Cytochrome P450 2C9 (Homo sapiens) (UniProt P11712); experiment: Cytochrome P450 Family 2 Subfamily C Member 9 (CYP2C9) small molecule antagonists: luciferase reporter qHTS assay (AID 1671198); note: nearly all actives have a fitted effect of over 50% in size; note: potency is the fitted concentration of half-maximal effect
Method in brief: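 Enzyme-substrate mix preincubated with compound 10 min at room temperature; reaction started with NADPH regeneration solution, 1 h 37C. Luminescent luciferin product read after 20 min detection reagent.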

Chain of Cytochrome P450 2C9 (Homo sapiens) (P11712 whole entry, looked up): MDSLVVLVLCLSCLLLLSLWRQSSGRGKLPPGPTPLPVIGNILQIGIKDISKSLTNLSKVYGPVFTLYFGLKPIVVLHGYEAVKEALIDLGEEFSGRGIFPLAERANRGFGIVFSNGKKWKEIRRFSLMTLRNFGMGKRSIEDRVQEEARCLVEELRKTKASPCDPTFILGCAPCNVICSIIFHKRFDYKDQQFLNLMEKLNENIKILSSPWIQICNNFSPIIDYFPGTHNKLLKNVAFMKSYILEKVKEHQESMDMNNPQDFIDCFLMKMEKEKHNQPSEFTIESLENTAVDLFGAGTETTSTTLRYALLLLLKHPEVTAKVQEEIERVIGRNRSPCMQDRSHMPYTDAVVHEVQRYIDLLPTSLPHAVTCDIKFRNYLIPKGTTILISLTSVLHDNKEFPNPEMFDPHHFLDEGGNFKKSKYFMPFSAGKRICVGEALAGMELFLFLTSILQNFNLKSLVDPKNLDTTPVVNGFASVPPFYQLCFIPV
Chain of Voltage-gated inwardly rectifying potassium channel KCNH2 (Homo sapiens) (Q12809 whole entry, looked up): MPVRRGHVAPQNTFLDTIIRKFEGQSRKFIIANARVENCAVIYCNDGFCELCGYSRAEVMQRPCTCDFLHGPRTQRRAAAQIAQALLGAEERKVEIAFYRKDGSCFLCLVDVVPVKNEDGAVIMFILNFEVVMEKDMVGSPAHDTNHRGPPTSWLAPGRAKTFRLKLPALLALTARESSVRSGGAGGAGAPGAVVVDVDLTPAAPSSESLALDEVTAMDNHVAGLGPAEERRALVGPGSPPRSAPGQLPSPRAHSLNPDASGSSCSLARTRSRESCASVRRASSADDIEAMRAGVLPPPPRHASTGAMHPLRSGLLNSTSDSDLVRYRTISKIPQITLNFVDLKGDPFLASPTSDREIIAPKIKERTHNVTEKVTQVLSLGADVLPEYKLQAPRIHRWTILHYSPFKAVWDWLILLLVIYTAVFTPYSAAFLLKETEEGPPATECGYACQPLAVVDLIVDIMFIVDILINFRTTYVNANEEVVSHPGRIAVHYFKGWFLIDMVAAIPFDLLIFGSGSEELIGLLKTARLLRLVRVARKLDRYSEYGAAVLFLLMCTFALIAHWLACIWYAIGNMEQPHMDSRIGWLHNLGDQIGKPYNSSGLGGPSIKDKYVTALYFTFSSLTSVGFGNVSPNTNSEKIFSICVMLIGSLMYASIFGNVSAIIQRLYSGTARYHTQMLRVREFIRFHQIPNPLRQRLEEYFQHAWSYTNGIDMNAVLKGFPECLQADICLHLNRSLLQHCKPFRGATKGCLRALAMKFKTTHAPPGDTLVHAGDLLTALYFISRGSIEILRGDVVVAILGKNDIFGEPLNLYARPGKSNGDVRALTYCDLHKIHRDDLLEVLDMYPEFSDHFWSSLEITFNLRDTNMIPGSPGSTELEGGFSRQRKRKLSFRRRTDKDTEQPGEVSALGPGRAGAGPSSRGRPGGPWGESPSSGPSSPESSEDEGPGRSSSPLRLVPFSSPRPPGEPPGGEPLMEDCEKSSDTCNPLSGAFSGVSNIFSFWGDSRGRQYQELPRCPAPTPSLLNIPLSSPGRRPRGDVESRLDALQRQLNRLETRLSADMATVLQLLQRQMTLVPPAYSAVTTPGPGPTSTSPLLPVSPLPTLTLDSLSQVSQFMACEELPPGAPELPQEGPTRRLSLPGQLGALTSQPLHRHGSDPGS
Chain of Cytochrome P450 3A4 (Homo sapiens) (P08684 whole entry, looked up): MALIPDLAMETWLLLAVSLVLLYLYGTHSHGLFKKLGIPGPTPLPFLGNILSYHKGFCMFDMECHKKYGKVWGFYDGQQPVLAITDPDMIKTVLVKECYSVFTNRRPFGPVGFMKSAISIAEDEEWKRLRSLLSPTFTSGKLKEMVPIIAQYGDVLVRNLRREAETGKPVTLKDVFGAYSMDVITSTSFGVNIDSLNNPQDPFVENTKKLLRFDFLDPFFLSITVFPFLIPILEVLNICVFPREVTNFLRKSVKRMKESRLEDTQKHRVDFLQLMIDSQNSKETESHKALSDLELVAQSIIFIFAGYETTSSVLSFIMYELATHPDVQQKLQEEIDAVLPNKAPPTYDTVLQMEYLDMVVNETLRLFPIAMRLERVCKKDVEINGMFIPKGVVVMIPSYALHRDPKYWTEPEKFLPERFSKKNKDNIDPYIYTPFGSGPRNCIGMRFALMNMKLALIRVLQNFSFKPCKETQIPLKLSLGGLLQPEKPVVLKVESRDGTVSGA
Chain of Nuclear receptor subfamily 1 group I member 2 (Homo sapiens) (O75469 whole entry, looked up): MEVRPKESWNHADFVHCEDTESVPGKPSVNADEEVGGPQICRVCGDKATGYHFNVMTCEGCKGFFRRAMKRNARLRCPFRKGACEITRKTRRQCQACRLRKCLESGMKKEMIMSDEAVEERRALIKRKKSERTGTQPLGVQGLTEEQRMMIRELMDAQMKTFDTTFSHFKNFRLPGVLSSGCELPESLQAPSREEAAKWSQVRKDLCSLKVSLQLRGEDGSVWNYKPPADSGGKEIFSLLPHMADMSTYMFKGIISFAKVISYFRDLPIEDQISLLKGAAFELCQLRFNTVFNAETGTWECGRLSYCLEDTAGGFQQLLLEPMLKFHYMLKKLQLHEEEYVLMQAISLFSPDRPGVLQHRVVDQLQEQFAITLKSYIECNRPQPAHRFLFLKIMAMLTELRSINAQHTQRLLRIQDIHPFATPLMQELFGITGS
Chain of Cytochrome P450 2D6 (Homo sapiens) (P10635 whole entry, looked up): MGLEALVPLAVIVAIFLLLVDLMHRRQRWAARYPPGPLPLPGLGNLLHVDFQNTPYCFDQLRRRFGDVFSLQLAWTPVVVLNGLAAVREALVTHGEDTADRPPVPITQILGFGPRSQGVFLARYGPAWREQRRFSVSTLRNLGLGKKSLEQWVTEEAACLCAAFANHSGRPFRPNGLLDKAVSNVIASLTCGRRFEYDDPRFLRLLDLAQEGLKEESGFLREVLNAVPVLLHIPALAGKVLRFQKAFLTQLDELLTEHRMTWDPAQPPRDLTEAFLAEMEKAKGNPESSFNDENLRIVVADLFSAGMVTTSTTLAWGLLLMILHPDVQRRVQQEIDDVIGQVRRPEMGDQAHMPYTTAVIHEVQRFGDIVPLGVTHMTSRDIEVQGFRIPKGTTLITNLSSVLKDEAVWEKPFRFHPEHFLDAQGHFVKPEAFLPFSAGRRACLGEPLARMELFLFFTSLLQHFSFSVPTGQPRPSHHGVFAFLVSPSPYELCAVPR
Chain of Cytochrome P450 1A2 (Homo sapiens) (P05177 whole entry, looked up): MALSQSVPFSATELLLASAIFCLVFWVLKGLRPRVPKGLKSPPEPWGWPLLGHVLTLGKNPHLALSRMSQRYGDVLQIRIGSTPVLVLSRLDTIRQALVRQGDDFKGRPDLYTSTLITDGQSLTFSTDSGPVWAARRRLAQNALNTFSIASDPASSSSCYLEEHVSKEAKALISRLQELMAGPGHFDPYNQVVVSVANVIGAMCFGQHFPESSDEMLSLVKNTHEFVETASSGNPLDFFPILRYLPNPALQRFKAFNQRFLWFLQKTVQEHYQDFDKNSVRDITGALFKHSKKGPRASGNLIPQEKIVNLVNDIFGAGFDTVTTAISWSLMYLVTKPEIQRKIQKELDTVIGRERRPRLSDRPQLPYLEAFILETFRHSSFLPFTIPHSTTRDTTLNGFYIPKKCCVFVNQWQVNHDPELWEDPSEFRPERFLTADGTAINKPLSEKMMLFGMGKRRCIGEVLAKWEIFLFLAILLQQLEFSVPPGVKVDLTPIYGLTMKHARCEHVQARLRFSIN
Chain of Cytochrome P450 2C19 (Homo sapiens) (P33261 whole entry, looked up): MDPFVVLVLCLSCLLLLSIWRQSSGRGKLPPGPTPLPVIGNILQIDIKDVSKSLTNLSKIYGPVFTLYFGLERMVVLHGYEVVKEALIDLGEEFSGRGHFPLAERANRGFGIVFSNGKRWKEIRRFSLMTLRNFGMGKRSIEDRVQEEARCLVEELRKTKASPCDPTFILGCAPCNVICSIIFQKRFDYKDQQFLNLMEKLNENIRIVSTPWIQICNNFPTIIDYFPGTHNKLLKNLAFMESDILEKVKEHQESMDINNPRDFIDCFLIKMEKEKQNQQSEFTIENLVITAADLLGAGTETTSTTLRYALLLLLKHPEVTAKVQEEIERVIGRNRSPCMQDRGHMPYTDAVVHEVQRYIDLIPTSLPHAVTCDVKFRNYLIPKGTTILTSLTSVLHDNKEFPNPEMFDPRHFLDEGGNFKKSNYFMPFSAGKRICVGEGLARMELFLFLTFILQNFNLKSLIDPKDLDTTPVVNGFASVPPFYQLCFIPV
Chain of Nuclear receptor subfamily 1 group I member 2 (Rattus norvegicus) (Q9R1A7 whole entry, looked up): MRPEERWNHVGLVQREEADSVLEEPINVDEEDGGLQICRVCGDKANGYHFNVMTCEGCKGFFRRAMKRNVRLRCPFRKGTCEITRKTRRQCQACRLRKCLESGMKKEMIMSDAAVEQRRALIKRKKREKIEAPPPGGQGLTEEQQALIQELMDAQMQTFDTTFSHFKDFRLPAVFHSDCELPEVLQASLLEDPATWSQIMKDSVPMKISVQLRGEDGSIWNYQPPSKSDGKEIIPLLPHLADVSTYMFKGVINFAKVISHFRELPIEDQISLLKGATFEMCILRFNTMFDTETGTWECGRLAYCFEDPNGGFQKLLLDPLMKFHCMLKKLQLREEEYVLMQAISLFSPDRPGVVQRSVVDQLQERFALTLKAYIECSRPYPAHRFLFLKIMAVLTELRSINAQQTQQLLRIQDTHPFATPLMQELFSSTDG

C[C@@H]1O[C@@H](O[C@@H]2[C@@H](O)[C@H](OCCc3ccc(O)c(O)c3)O[C@H](CO[C@@H]3O[C@H](CO)[C@@H](O)[C@H](O)[C@H]3O)[C@H]2OC(=O)/C=C/c2ccc(O)c(O)c2)[C@H](O)[C@H](O)[C@H]1O
Potency [1]: inactive | outcome [2]: inactive | Potency [3]: inactive | Potency [4]: inactive | Potency [5]: inactive | Potency [6]: inactive | Potency [7]: inactive | Potency [8]: inactive

OCCN(CCO)c1cccc(Cl)c1
Potency [1]: inactive | Potency [9]: inactive | outcome [2]: inactive | Potency [4]: inactive | Potency [5]: inactive | Potency [6]: 31.7 µM (active) | Potency [10]: inactive

CC(C)NCC(O)COc1ccc(COCCOC(C)C)cc1 (stereo not given)
Potency [1]: inactive | outcome [2]: inactive | Potency [3]: inactive | Potency [4]: inactive | max activation [11]: -3.07% | Potency [12]: inactive | Potency [13]: inactive | Potency [5]: inactive | Potency [6]: inactive | Potency [14]: inactive | Potency [7]: inactive | Potency [10]: inactive

O=C(c1ccc(O)cc1)c1ccc(O)c(O)c1O
Potency [1]: inactive | Potency [9]: 61.4 µM (active) | outcome [2]: inactive | Potency [4]: 13.7 µM (active) | Potency [5]: 40.1 µM (active) | Potency [6]: 40.1 µM (active) | Potency [10]: inactive

CCCCCCN
Potency [1]: inactive | outcome [2]: inactive | Potency [3]: inactive | Potency [4]: inactive | Potency [6]: inactive | Potency [14]: inactive | Potency [7]: inactive | Potency [10]: inactive | Potency [8]: inactive

CCCCC(CC)COCCO (stereo not given)
Potency [1]: inactive | outcome [2]: inactive | Potency [4]: inactive | Potency [5]: inactive | Potency [6]: inactive | Potency [10]: inactive | Potency [8]: inactive

Cc1cccc(C)c1OCC(C)N (stereo not given)
Potency [1]: inactive | Potency [9]: inactive | outcome [2]: inactive | max activation [11]: -1.45% | Potency [12]: inactive | Potency [13]: inactive | Potency [5]: 13.8 µM (active) | Potency [6]: inactive | Potency [10]: inactive | Potency [8]: inactive

CC(C(=O)O)c1ccc2c(c1)CC(=O)c1ccccc1S2 (stereo not given)
Potency [1]: inactive | Potency [9]: inactive | outcome [2]: inactive | Potency [3]: inactive | Potency [4]: inactive | Potency [5]: inactive | Potency [6]: inactive | Potency [8]: inactive

Cc1ccccc1C(=O)Nc1ccc(C(=O)N2CCCC(N(C)C)c3ccccc32)cc1 (stereo not given)
Potency [1]: 3.76 µM (active) | outcome [2]: inactive | Potency [3]: inactive | Potency [4]: 0.298 µM (active) | Potency [5]: inactive | Potency [6]: inactive | Potency [10]: inactive

OC[C@H](Cc1cccc(O)c1)[C@H](CO)Cc1cccc(O)c1
Potency [1]: inactive | Potency [9]: inactive | outcome [2]: inactive | Potency [3]: inactive | Potency [4]: inactive | Potency [6]: 32.5 µM (active) | Potency [14]: 23 µM (active) | Potency [8]: 18.3 µM (active)

CC(=O)N[C@@H](CCC(=O)O)C(=O)O
Potency [1]: inactive | Potency [9]: inactive | outcome [2]: inactive | Potency [3]: inactive | max activation [11]: -1.49% | Potency [12]: inactive | Potency [13]: inactive | Potency [5]: inactive | Potency [14]: inactive | Potency [10]: inactive | Potency [8]: inactive

O=C(CCN1CCN(CCO)CC1)N1c2ccccc2Sc2ccc(C(F)(F)F)cc21
Potency [1]: inactive | outcome [2]: inactive | Potency [3]: inactive | max activation [11]: -2.18% | Potency [12]: 10 µM (active) | Potency [13]: 15.8 µM (active) | Potency [5]: inactive | Potency [6]: inactive | Potency [14]: inactive | Potency [7]: inactive | Potency [10]: inactive

O=C(OCC(COC(=O)c1cccnc1)(COC(=O)c1cccnc1)COC(=O)c1cccnc1)c1cccnc1
Potency [1]: inactive | Potency [9]: inactive | outcome [2]: inactive | Potency [4]: inactive | Potency [5]: inactive | Potency [6]: inactive | Potency [7]: inactive | Potency [10]: inactive

CC(=O)NCc1c(I)c(NC(C)=O)c(I)c(C(=O)O)c1I
Potency [1]: inactive | outcome [2]: inactive | Potency [3]: inactive | Potency [4]: inactive | max activation [11]: -0.535% | Potency [12]: inactive | Potency [13]: inactive | Potency [14]: inactive | Potency [10]: inactive | Potency [8]: inactive

CCCCCCCCSCC
Potency [1]: inactive | outcome [2]: inactive | Potency [3]: inactive | Potency [4]: inactive | Potency [5]: inactive | Potency [6]: inactive | Potency [14]: inactive | Potency [7]: inactive | Potency [10]: inactive | Potency [8]: inactive

CC(=O)Nc1ccc(S(=O)(=O)Nc2ccc([N+](=O)[O-])cc2)cc1
Potency [1]: inactive | outcome [2]: inactive | Potency [3]: 29.8 µM (active) | Potency [4]: inactive | max activation [11]: -3.2% | Potency [12]: inactive | Potency [13]: inactive | Potency [5]: inactive | Potency [6]: 15.5 µM (active) | Potency [14]: 13.8 µM (active) | Potency [7]: inactive | Potency [10]: inactive
